This is a sample that favours compounds with a hit; in the whole collection about 9.4% have one here.
ELG1 DNA repair: blocks ELG1-dependent DNA repair in HEK293T cells; HEK293T ELG1-luciferase reporter, luminescence, 16 h; DNA damage induced by 5-fluorouridine; Potency, µM (series often up to 46.1 µM), for the others: at the highest dose activity change, negative = inhibition, most hits filed as inhibitors; actives 2.3% (n = 330,000); also: % is scaled to controls: 0 for no effect and ±100 for the full control effect; nearly all actives have a fitted effect of over 55% in size
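Quantitative HTS, concentration-response format. 2,000 cells/well co-treated with 5-fluorouridine and compound, 16 hr in 5% CO2 at 37 °C; ONE-Glo luminescence read after 30 min.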
NPC1 promoter act: activates the NPC1 promoter; Huh7 NPC1 promoter luciferase reporter, 24 h; Potency, µM (highest dose often 9.22 µM), without a hit: top-dose activation, usual class: activators; actives 2.4% (n = 320,000); also: % of control where 0% means no effect; nearly all actives have a fitted effect of over 60% in size
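Quantitative HTS used a cell-based reporter: Huh7 cells stably bearing the NPC1 promoter upstream of luciferase were treated with compounds for 24 h, and promoter activation was read as luminescence.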
SMN2 splice enh: SMN2 splice variant enhancement; HEK293 SMN2-luciferase splicing reporter, luminescence, 30-36 h; Potency, µM (top dose mostly 46.1 µM), without a hit: top-dose activity change, positive = activation, hits mostly activators; actives 2.8% (n = 210,000); AID 1458; also: % of control where 0% means no effect; nearly all actives have a fitted effect of over 55% in size
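HEK293 cells carry an SMN2 minigene-luciferase reporter in which exon 7 inclusion puts luciferase in frame. Cells were seeded at 2000 cells/well, attached for 10-12 hours, then exposed to compounds for 30-36 hours at 37C before ONE-Glo luminescence.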
Rab9 promoter act: Rab9 promoter activation. Huh7 Rab9 promoter-luciferase reporter, luminescence, 24 h. Potency, µM (top dose mostly 9.22 µM), without a hit: at the highest dose activation, negative = inhibition, most hits filed as activators. actives 2.8% (n = 320,000). AID 485297; also: % of control where 0% means no effect; nearly all actives have a fitted effect of over 60% in size
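Stable Rab9-luc Huh7, 1500 cells/well, 2 h settle; cmpd in DMSO, 24 h, 37 °C/5% CO2; luciferase reagent 10 min RT; luminescence.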
ELG1 genotoxic: genotoxicity induction in ELG1-luciferase HEK293T cells; HEK293T ELG1-luciferase reporter, luminescence, 16 h; Potency, µM (doses to about 46 µM), for inactives: at the highest dose activity change, positive = activation, hits mostly activators; actives 1.3% (n = 330,000); AID 504466; also: % of control where 0% means no effect; nearly all actives have a fitted effect of over 60% in size
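Step 1: seed 2,000 HEK293T ELG1-luciferase cells per well. Step 2: add compound or DMSO, incubate 16 hr at 37 °C. Step 3: ONE-Glo, 30 min at room temperature, read luminescence.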
FLuc counter: inhibits or activates purified firefly luciferase, miR-21 counter-screen. P08659. Potency, µM (series often up to 57.5 µM), for the others: top-dose activity change, negative = inhibition, hits mostly inhibitors. AID 588342. actives 6.9% (n = 360,000). purified FLuc, Km substrates, luminescence inhibition;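 also: plate controls were vehicle for no effect and reference inhibitor for full effect; nearly all actives have a fitted effect of over 55% in size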
Target sequence (P08659 whole entry, looked up): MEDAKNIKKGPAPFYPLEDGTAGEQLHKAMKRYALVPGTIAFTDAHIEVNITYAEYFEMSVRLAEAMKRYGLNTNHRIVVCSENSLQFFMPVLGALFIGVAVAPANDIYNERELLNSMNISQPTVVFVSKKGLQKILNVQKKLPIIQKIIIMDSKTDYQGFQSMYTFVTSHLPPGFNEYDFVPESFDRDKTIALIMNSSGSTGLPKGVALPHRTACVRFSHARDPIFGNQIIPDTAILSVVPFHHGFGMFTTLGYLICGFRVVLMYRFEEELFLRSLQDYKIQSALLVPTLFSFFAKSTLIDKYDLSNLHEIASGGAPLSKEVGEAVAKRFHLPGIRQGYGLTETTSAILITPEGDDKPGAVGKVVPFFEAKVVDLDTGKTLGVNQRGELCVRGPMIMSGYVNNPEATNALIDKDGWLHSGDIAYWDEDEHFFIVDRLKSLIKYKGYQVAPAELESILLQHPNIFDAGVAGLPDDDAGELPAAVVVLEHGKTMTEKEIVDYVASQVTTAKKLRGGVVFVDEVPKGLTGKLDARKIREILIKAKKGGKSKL
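Purified P. pyralis luciferase (10nM final) with 10uM D-luciferin and 10uM ATP (Km levels) in 50mM Tris acetate pH 7.5, 10mM Mg acetate, 0.01% Tween-20, 0.05% BSA; qHTS 6-point titration, ~60 µM downward; luminescence read.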
* hit, by the source's call; u = inconclusive; x = not tested or not shown; [ ] = dose if it differs, or a comment. Calls follow the shape of the dose curve; as a rule, active = well fitted curve in the direction sought with a large enough effect; inconclusive = small, poorly fitted or top-dose-only effect, or another doubt; inactive = no such curve, though single readings can be large; an effect the other way counts as inactive or inconclusive. Potency is read from the fitted curve at half-maximal effect.

SMILES | ELG1 DNA repair | NPC1 promoter act | SMN2 splice enh | Rab9 promoter act | ELG1 genotoxic | FLuc counter
O=c1oc2ccccc2nc1/C=C(O)/C=C\c1ccccc1 | 32.7% | 9.9% | 5.0% | 0.1% | -6.0% | -16.7%
N#Cc1ccc(CSc2nnc(-c3cnccn3)o2)cc1 | 1.1% | -0.9% | -3.5% | -4.5% | -1.5% | -0.5%
CCOc1ccccc1NC(=O)CSC1=Nc2ccccc2C2=NC(CC(=O)NC3CCCCC3)C(=O)N12 (stereo not drawn) | x | x | 2.3% | x | x | -14.5%
O=C(CSc1nc(=O)[nH]c2c1CCC2)Nc1cc(C(F)(F)F)ccc1Cl | x | x | x | x | x | -10.9%
CCOc1ccc(/C=N/NC(=O)c2ccoc2C)cc1OC | u | u | x | 3.55µM* | 18.3µM* | u
N#C/C(=C\c1cccs1)C(=O)c1ccccc1 | 12.4% | 2.1% | x | 7.8% | 3.9% | 15.1µM*
COc1ccccc1-c1coc2cc(O)cc(O)c2c1=O | u | 21.2% | 25.2% | u | 16.4µM* | 21.3µM*
CC(C)c1cc(C(=O)NCc2ccco2)no1 | u | 12.6% | u | u | 14.6µM* | -13.8%
Cc1ccc(N=Nc2c(N)n(-c3ccccc3)[nH]c2=O)cc1 | u | u | u | u | u | 4.78µM*
O=C(c1cc2cc(Br)ccc2o1)N1CCCCC1 | u | 2.51µM* | 11.2µM* | 3.98µM* | u | 10.7µM*
O=C(Oc1coc(CSc2ncccn2)cc1=O)c1ccccc1[N+](=O)[O-] | -11.8% | -5.4% | 4.9% | 2.9% | -16.1% | 6.75µM*
CCC(=O)Nc1nc(C)c(-c2csc(Nc3ccc(C(=O)O)cc3)n2)s1 | 0.5% | -2.6% | x | 7.3% | 0.0% | 16.9µM*
NC(=O)c1ccccc1NC(=O)Nc1cccc(Cl)c1Cl | -1.6% | 0.0% | 4.5% | -3.1% | 4.8% | -12.2%
Cc1ccc(S(=O)(=O)N(C)C)cc1NC(=O)c1cc(S(=O)(=O)N2CCCCC2)ccc1N1CCOCC1 | 10.3µM* | -1.5% | x | 0.0% | 2.4% | 0.0%
O=c1c(-c2cc(F)cc(F)c2)nc2cnc(N3CCOCC3)nc2n1C1CC1 | x | x | -17.4% | x | x | x
CCOC(=O)c1ccc(NC(=O)c2cc(=O)c3cc(CC)ccc3o2)cc1 | x | x | 17.3% | x | x | 0.9%
Cc1nc(NC(=O)c2ccc(F)cc2)sc1C(=O)Nc1ccc2c(c1)CCC2 | 12.9% | 0.0% | u | 5.1% | 6.8% | 13.5µM*
O=C(O)c1cccc(NS(=O)(=O)/C=C/c2ccccc2)c1 | 15.5% | 1.8% | 9.8% | -0.9% | -1.9% | -1.4%
COc1cc2c(cc1OC)C(COc1ccccc1OC)N(C(=O)COc1ccc(Cl)cc1)CC2 (stereo not drawn) | x | x | x | x | x | -2.4%
O/N=C/c1ccc(OCc2ccccc2)c(Cl)c1 | u | u | 11.2µM* | 3.55µM* | 16.4µM* | 4.78µM*
COc1ccc(OC)c(NC(=O)CN2CCCN(Cc3ccccc3Cl)S2(=O)=O)c1 | x | x | x | x | x | 3.5%
Cc1cc(=O)oc2cc(NC(=O)C(C)Oc3ccc(F)cc3)ccc12 (stereo not drawn) | -4.5% | -1.2% | x | -1.8% | 8.4% | 0.6%
NC(=O)COC(=O)c1sc2ccccc2c1Cl | u | 4.1% | 11.5% | -1.0% | 0.8% | u
CCCCc1cc2c(cn1)=C(OC(=O)c1ccco1)C(C)(OC(=O)CC)C(=O)C=2 (stereo not drawn) | x | x | 4.0%[9.22 µM] | x | x | x
C[C@H](CN(C)C)C(=O)c1ccccc1C(=O)O | x | x | -11.8%[9.22 µM] | x | x | x
SMILES | ELG1 DNA repair | NPC1 promoter act | SMN2 splice enh | Rab9 promoter act | ELG1 genotoxic | FLuc counter
Cc1cccc(N/N=C/c2ccccc2O)c1 | u | u | 11.2µM* | 3.98µM* | u | 6.01µM*
COC(=O)c1cc(-c2c[nH]c3ccccc23)n[nH]1 | 20.2% | 1.1% | 13.8% | -3.7% | 0.4% | u
COc1cccc(Oc2ccc(C(F)(F)F)cc2N)c1 | u | 4.6% | -14.3%[1.84 µM] | 7.2% | u | 23.9µM*
CC1=CC(=C2N=C(c3ccccc3)OC2=O)C=C(C)O1 | u | u | 11.9% | u | 6.8% | u
CC(C)(C)C(=O)Nc1ccc(-c2nc3ccccc3c(=O)o2)cc1 | u | 15.2% | x | 21.0% | 5.8% | 0.107µM*
COC(=O)CSc1ccc2c(N)c(C(=O)OC)sc2c1 | 9.0% | -2.4% | u | 2.3% | -0.4% | 19µM*
c1ccc2c(c1)Cc1cc3cc4c(cc3nc1-2)OCO4 | x | x | 0.501µM* | x | x | x
Cc1cnc(NC(=O)CCCNC(=O)c2ccc(Cl)cc2)s1 | u | 26.4% | x | u | u | 8.49µM*
O=C(CC1CS(=O)(=O)CC1CC(=O)Nc1ccc2c(c1)OCCO2)Nc1ccc2c(c1)OCCO2 (stereo not drawn) | u | 12.4% | x | 7.2% | u | 16.9µM*
CCOc1ccccc1-c1cc(C(=O)N/N=C/c2ccc(O)c(OC)c2)c2ccccc2n1 | -10.4% | 0.3% | 25.1µM* | 2.8% | -14.0% | -4.7%
Cc1ccc(NC(=O)C2CCCN(S(=O)(=O)c3cn(C(C)C)cn3)C2)c(C)c1 (stereo not drawn) | x | x | x | x | x | -3.3%
CCOC(=O)C1CCCN(C(=O)c2sc3nc4n(c(=O)c3c2C)CCC4)C1 (stereo not drawn) | 12.5% | -0.4% | x | -2.0% | -1.5% | 3.7%
CCOc1cc(CNc2ccc(O)cc2)ccc1OCc1ccc(Cl)cc1 | x | x | -15.0% | x | x | -18.1%
Cc1ccc(Nc2nc(-c3sc(NC(=O)c4cccc(Cl)c4)nc3C)cs2)cc1 | -3.2% | -4.9% | -10.6% | 3.0% | -2.3% | 9.53µM*
CCCC(=O)Nc1ccccc1NC(=O)c1ccc(OCC)cc1 | u | -7.5% | -9.3% | 0.6% | -3.3% | 1.2%
Cc1ccc(CNc2nc(-c3ccco3)nn2C(=O)c2ccccc2[N+](=O)[O-])cc1 | x | x | x | x | x | -9.0%
Cc1ccc(S(=O)(=O)N2CCOCC2)cc1NC(=O)CNCc1ccc(Cl)cc1Cl | 23.1µM* | x | x | x | -8.4% | x
O=C(O)CCC(=O)c1ccc2ccc3cccc4ccc1c2c34 | -3.1% | -0.6% | -13.0%[9.22 µM] | -3.5% | 4.4% | 21.3µM*

Bioassay records deposited in PubChem by National Center for Advancing Translational Sciences (NCATS).
